# Where “and” joins values, the source holds several entries; their conditions need not be identical. Equal values may be shown once. Inconclusive results are not listed. A call without a number means that no potency is given here. Unmarked numbers belong to inactive results. Calls of active or inactive are those of the source. Calls follow the shape of the dose curve; as a rule, active = well fitted curve in the direction sought with a large enough effect; inconclusive = small, poorly fitted or top-dose-only effect, or another doubt; inactive = no such curve, though single readings can be large; an effect the other way counts as inactive or inconclusive.
# Assays:
# [1] = target: Cytochrome P450 3A7 (Homo sapiens) (UniProt P24462); test: Cytochrome P450 family 3 subfamily A member 7 (CYP3A7) small molecule antagonists: luciferase biochemical qHTS assay (AID 1963596); also: nearly all actives have a fitted effect of over 40% in size; also: potency is read from the fitted curve at half-maximal effect
# Cytochrome P450 3A7 (Homo sapiens), sequence (P24462 whole entry, looked up): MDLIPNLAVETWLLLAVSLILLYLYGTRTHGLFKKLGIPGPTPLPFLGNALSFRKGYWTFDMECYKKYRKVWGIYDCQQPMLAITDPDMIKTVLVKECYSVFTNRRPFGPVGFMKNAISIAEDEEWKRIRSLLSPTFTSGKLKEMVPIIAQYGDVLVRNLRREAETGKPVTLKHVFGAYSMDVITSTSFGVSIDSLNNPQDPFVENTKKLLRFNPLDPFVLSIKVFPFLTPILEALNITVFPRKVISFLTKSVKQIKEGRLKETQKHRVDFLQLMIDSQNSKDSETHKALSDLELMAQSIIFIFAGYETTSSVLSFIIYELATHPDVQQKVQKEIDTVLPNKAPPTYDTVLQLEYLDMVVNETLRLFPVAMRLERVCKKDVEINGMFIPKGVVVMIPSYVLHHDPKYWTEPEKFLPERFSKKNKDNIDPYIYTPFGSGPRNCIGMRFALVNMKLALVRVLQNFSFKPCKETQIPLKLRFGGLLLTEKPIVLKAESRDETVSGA
# Outline: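 Compounds were screened in qHTS format for interference with CYP3A7 turnover of a proluciferin substrate. Reactions ran 1 h at room temperature after NADPH regeneration solution was added, then luciferin product was detected by luminescence.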
# [2] = Quantitative highthroughput screen to assess conditional lethalithy of NOMO1 cells grown in RPMI1640 with untreated serum (RPMI+s) (AID 1963876); also: nearly all actives have a fitted effect of over 35% in size
# Outline: (§1)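 Each medium arm—HPLM with 10% dialyzed FBS, or RPMI1640 with 5 mM glucose and 10% untreated or dialyzed FBS—was screened against an 11-point, 3-fold compound titration for 48 h at 37 °C, with CellTiter-Glo luminescence as endpoint.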
# [3] = Quantitative highthroughput screen to assess conditional lethalithy of NOMO1 cells grown in RPMI1640 with dialyzed fetal bovine serum (RPMI+ds) (AID 1963877); also: series mostly up to about 46 µM; nearly all actives have a fitted effect of over 30% in size
# Outline: as §1
# [4] = Quantitative highthroughput screen to assess conditional lethalithy of NOMO1 cells grown in Human Plasma-Like Medium with dialyzed fetal bovine serum (HPLM+ds) (AID 1963878); also: nearly all actives have a fitted effect of over 35% in size; also: potency is read from the fitted curve at half-maximal effect
# Outline: as §1
# [5] = Quantitative highthroughput screen to assess conditional lethalithy of P12 Ichikawa cells grown in Human Plasma-Like Medium with dialyzed fetal bovine serum (HPLM+ds) (AID 1963879); settings: Potency: viability; also: nearly all actives have a fitted effect of over 35% in size; also: potency is read from the fitted curve at half-maximal effect; as to viability: series mostly up to about 46 µM
# Outline: as §1
# [6] = Quantitative highthroughput screen to assess conditional lethalithy of P12 Ichikawa cells grown in RPMI1640 with dialyzed fetal bovine serum (RPMI+ds) (AID 1963880); settings: Potency: P12-Ichikawa viability; also: nearly all actives have a fitted effect of over 35% in size
# Outline: as §1
# [7] = Quantitative highthroughput screen to assess conditional lethalithy of P12 Ichikawa cells grown in RPMI1640 with untreated serum (RPMI+s) (AID 1963881); settings: Potency: viability
# Outline: as §1
# [8] = Cellular viability qHTS for adrenocortical cancer (ACC) cell line NCI-H295R (AID 1963990); also: nearly all actives have a fitted effect of over 60% in size; also: potency is read from the fitted curve at half-maximal effect
# Outline: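 Compound titrations (up to 46 uM final) are applied to NCI-H295R cultures for 48 h at 37C. Viable cell number is estimated by CellTiter-Glo signal, normalised to DMSO and doxorubicin controls.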
# [9] = Cellular viability qHTS for adrenocortical cancer (ACC) cell line SW-13 (AID 1963989); settings: SW-13 ACC cells viability, CellTiter-Glo, 48 h; activity (max response): hits give low values; also: nearly all actives have a fitted effect of over 65% in size; also: potency is read from the fitted curve at half-maximal effect;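 as to activity (max response): cells grown in serum-free medium with ITS supplement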
# Outline: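 48 h treatment, SW-13 in ITS/DMEM serum-free; doses up to 46 uM; readout CellTiter-Glo luminescence; curve fit four-parameter logistic.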
# [10] = Quantitative highthroughput screen to assess conditional lethalithy of SEM cells grown in Human Plasma-Like Medium with dialyzed fetal bovine serum (HPLM+ds) (AID 1963882); also: nearly all actives have a fitted effect of over 35% in size; also: potency is read from the fitted curve at half-maximal effect; as to viability: series mostly up to about 46 µM
# Outline: as §1
# [11] = Quantitative highthroughput screen to assess conditional lethalithy of SEM cells grown in RPMI1640 with dialyzed fetal bovine serum (RPMI+ds) (AID 1963884); also: nearly all actives have a fitted effect of over 35% in size; also: potency is read from the fitted curve at half-maximal effect; as to viability: series mostly up to about 46 µM
# Outline: as §1
# [12] = Quantitative highthroughput screen to assess conditional lethalithy of SEM cells grown in RPMI1640 with unreated serum (RPMI+s) (AID 1963883); also: nearly all actives have a fitted effect of over 35% in size; also: potency is read from the fitted curve at half-maximal effect
# Outline: as §1
structure (smiles),measurement,setting,value
CSc1cccc(Nc2ncc3cc(-c4c(Cl)cccc4Cl)c(=O)n(C)c3n2)c1,Potency,[1],inactive
same,Potency,[2],inactive
same,Potency,[3],inactive
same,Potency,[4],inactive
same,Potency,[5],inactive
same,Potency,[6],inactive
same,Potency,[7],inactive
same,Potency,[8],inactive
CS(=O)(=O)c1ccc([C@@H](O)[C@@H](CO)NC(=O)C(Cl)Cl)cc1,Potency,[1],inactive
same,Potency,[2],inactive
same,Potency,[3],inactive
same,Potency,[4],inactive
same,Potency,[5],inactive
same,activity (max response),[9],-8.84%
same,Potency,[8],inactive
CCNC(=O)Nc1ccc(Oc2ncnc(N)c2C=NOC)cc1Cl,Potency,[1],inactive
same,Potency,[2],inactive
same,Potency,[4],inactive
same,Potency,[5],inactive
same,Potency,[7],inactive
same,Potency,[10],1.05 µM (active)
same,Potency,[11],0.935 µM (active)
NNc1nncc2ccccc12,Potency,[1],inactive
same,Potency,[2],inactive
same,Potency,[3],inactive
same,Potency,[4],inactive
same,Potency,[5],inactive
same,Potency,[6],inactive
same,Potency,[7],inactive
same,Potency,[10],inactive
same,activity (max response),[9],12.3% and -11.3%
same,Potency,[8],inactive
C[C@@H]1C[C@H]2[C@@H]3CCC4=CC(=O)C=C[C@]4(C)[C@@]3(F)[C@@H](O)C[C@]2(C)[C@@]1(O)C(=O)COC(=O)c1ccncc1,Potency,[1],8.71 µM (active)
same,activity (max response),[9],-0.514%
OCC(O)CS (configuration not stated),Potency,[1],inactive
same,activity (max response),[9],8.13%
c1ccc2[nH]c(-c3cscn3)nc2c1,Potency,[1],inactive
same,Potency,[2],inactive
same,Potency,[3],inactive
same,Potency,[4],8.33 µM (active)
same,Potency,[5],9.35 µM (active)
same,activity (max response),[9],-9.06% and -18.4%
same,Potency,[8],inactive
CCc1ccc(C(=O)C(C)CN2CCCCC2)cc1 (configuration not stated),Potency,[1],30.9 µM (active)
same,activity (max response),[9],-7.06%
O=C(Nc1ccc([N+](=O)[O-])cc1)Nc1ccc([N+](=O)[O-])cc1,Potency,[1],inactive
same,activity (max response),[9],3.91%
O=c1c(-c2ccc(O)cc2)coc2cc(OC3O[C@H](CO)[C@H](O)[C@H](O)[C@H]3O)cc(O)c12 (some centres not stated),Potency,[1],inactive
same,Potency,[2],inactive
same,Potency,[3],inactive
same,Potency,[5],inactive
same,Potency,[6],inactive
same,Potency,[7],inactive
same,Potency,[10],inactive
same,Potency,[12],inactive
same,Potency,[11],inactive
Nc1ncn([C@H]2C[C@H](O)[C@@H](CO)O2)c(=O)n1,Potency,[1],inactive
same,Potency,[10],2.96 µM (active)
same,Potency,[12],2.64 µM (active)
same,activity (max response),[9],-13% and -6.12%
same,Potency,[8],inactive
COc1ccc([C@@H]2CC(=O)c3c(O)cc(O[C@@H]4O[C@H](CO[C@@H]5O[C@@H](C)[C@H](O)[C@@H](O)[C@@H]5O)[C@@H](O)[C@H](O)[C@@H]4O)cc3O2)cc1O,Potency,[1],inactive
same,Potency,[3],inactive
same,Potency,[4],inactive
same,Potency,[5],inactive
same,Potency,[6],inactive
same,Potency,[7],inactive
same,Potency,[12],inactive
same,Potency,[11],inactive
CC(=O)Nc1ccc(OCC(O)CNC(C)C)cc1 (configuration not stated),Potency,[1],inactive
same,activity (max response),[9],9.26%
O=C(NCCO[N+](=O)[O-])c1cccnc1,Potency,[1],inactive
same,Potency,[2],inactive
same,Potency,[5],inactive
same,Potency,[6],inactive
same,Potency,[7],inactive
same,Potency,[10],inactive
same,Potency,[12],inactive
same,Potency,[11],inactive
same,activity (max response),[9],2.63% and 5.13%
same,Potency,[8],inactive
Nc1ccc(S(=O)(=O)Nc2ncccn2)cc1,Potency,[1],inactive
same,Potency,[3],inactive
same,Potency,[4],inactive
same,Potency,[5],inactive
same,Potency,[6],inactive
same,Potency,[7],inactive
same,Potency,[10],inactive
same,Potency,[12],inactive
same,Potency,[11],inactive
COc1nccc(-c2c(-c3ccc(F)cc3)ncn2C2CCC(O)CC2)n1 (configuration not stated),Potency,[1],inactive
same,Potency,[5],inactive
same,Potency,[7],inactive
same,Potency,[12],5.26 µM (active)
same,activity (max response),[9],-14%
same,Potency,[8],inactive
O=C(Oc1ccccc1)c1cccc(C(=O)Oc2ccccc2)c1,Potency,[1],inactive
same,activity (max response),[9],-1.98%
same,Potency,[8],inactive
COP(=O)(OC)OC(c1ccc(Cl)cc1)P(=O)(OC)OC (configuration not stated),Potency,[1],inactive
same,activity (max response),[9],-0.893%
same,Potency,[8],inactive
CCOC(=O)C(C#N)=C(c1ccccc1)c1ccccc1,Potency,[1],inactive
same,activity (max response),[9],-5.89%
same,Potency,[8],inactive
Cc1ccc(S(=O)(=O)NC(=O)NC2CCCC2)cc1,Potency,[1],inactive
same,activity (max response),[9],10.7%
same,Potency,[8],inactive
COC(=O)c1cc(Cl)ccc1NS(=O)(=O)C(F)(F)F,Potency,[1],inactive
same,activity (max response),[9],-0.552%
same,Potency,[8],inactive
CC(C)(C)NCC(O)COc1ccc(NC(=O)NC2CCCCC2)cc1 (configuration not stated),Potency,[1],inactive
same,activity (max response),[9],5.25%
same,Potency,[8],inactive
C[N+]12CCC(CC1)C(OC(=O)C(O)(c1ccccc1)c1ccccc1)C2 (configuration not stated),Potency,[1],inactive
same,activity (max response),[9],-2.73%
same,Potency,[8],inactive
Cn1c(=O)c2c(ncn2CC(=O)O)n(C)c1=O,Potency,[1],inactive
same,activity (max response),[9],9.83%
same,Potency,[8],inactive
CCCCCCCCCCCCCCC[C@H](O)[C@@H](N)CO,Potency,[1],inactive
same,activity (max response),[9],1.16%
same,Potency,[8],inactive
CCOc1cc(C(=O)N2CCC(N3CCN(C)CC3)CC2)ccc1Nc1ncc2c(n1)N(C1CCCC1)c1ccccc1C(=O)N2C,Potency,[1],inactive
same,Potency,[9],28.2 µM (active)
same,Potency,[8],17.8 µM (active)
O=C(O)Cc1ccc2c(c1)C(=O)c1ccccc1CO2,Potency,[1],inactive
same,activity (max response),[9],11.3%
same,Potency,[8],inactive
NC(=O)c1ncn([C@@H]2O[C@H](CO)[C@@H](O)[C@H]2O)n1,Potency,[1],inactive
same,activity (max response),[9],-0.314% and -2.41%
same,Potency,[8],inactive

# From PubChem BioAssay (NCATS)
